# Records with an inconclusive call do not appear. Activity calls are given as the source filed them.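 How the source made its calls, unless noted: active means viability loss from added drug above about 55%, and viability with drug at most 40%, in both replicates (limit read from the data, passing the limit was not always enough); inconclusive means both conditions met in only one replicate; inactive means neither replicate meets both conditions.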
# Tests used:
# [1] = growth inhibitors of H69AR lung tumor, primary screen, human, duplicate replicates (AID 580;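 active means viability at or under a set limit in both replicates, limit being median viability minus 3 SD, cut at about 48% in these data, passing the limit was not always enough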;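 further: 100% = mean luminescence of untreated wells and 0% = no signal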); details: H69AR lung tumor cells viability, ATP luminescence, 72 h; at 10 µM; stronger effect = lower value
# [2] = reversal of MRP1-mediated doxorubicin resistance, pilot screen, H69AR cells, doxorubicin co-treatment (AID 601); details: CellTiter-Glo, 72 h, at 10 µM; for differential viability (reversal): stronger effect = higher value
# [3] = 384-well plate pilot, post-Golgi transport modulator project, inhibition of yeast transport mutant growth (AID 636; in the data active means inhibition above about 31%); details: absorbance 615 nm, about 18 h, stronger effect = higher value
# [4] = growth suppression of yeast trafficking mutant, preliminary HTS, modulators of trafficking downstream of Golgi apparatus project, 1536-format plate, OD 615 nm (AID 637; in the data active means inhibition above about 30%); details: yeast transport mutant growth, absorbance 615 nm, 18 h; stronger effect = higher value
# [5] = HUVEC growth inhibition – cell-based, human, primary screen (AID 575;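 active means viability at or below 30% in both replicate assays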;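 further: 100% = median of untreated cell wells with 0.1% DMSO on each plate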); details: HUVEC proliferation, CellTiter-Glo luminescence, 72 h; at 10 µM; stronger effect = lower value
# [6] = OD615 S. cerevisiae growth inhibition, permissive medium, pilot counter-assay, permissive growth control for S. cerevisiae lifespan shortening project (AID 705;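 active means growth inhibition above 25% in both replicates, a cutoff set 3 SD above the mean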); details: OD615, 24 h, at 10 µM, stronger effect = higher value
# [7] = Restrictive medium S. cerevisiae growth inhibition, OD615, pilot screen of yeast lifespan reduction project, restrictive growth control (AID 706;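 active means growth inhibition above a set limit, 3 SD over mean compound inhibition, in both replicates, cut at about 43% in these data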;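 further: modified DeaD lifespan yeast strain shifted to restrictive glucose medium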); details: OD615, 48 h, at 10 µM, stronger effect = higher value
# [8] = viability gain of MRP-1-high H69AR cells under doxorubicin, pilot screen, MRP-1 activator project, CellTiter-Glo, duplicate (AID 807;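 active means viability increase at or above a cutoff of the median across tested compounds plus 3 SD, cut at about 8.5% in these data, passing the limit was not always enough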;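 further: compound pretreatment 18-22 h then 72 h combined with doxorubicin; 0% = doxorubicin alone and 100% = vehicle without doxorubicin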); details: H69AR viability with doxorubicin, CellTiter-Glo luminescence; at 10 µM; stronger effect = higher value
# [9] = growth suppression of beta-catenin knockout HCT116, pilot screen, human colon tumor cells (AID 823;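 active means cell viability at or below a set limit in both duplicate runs, the limit being the all-compound median minus 4 SD, cut at about 23% in these data, passing the limit was not always enough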;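 further: 0% = wells killed by 20 µM Hyamine and 100% = untreated DMSO cell wells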); details: CellTiter-Glo, 60 h, at 10 µM, stronger effect = lower value
# [10] = growth suppression of PTEN-deleted HCT116, pilot screen, cell-based, HCT116 clonal line, CellTiter-Glo (AID 824;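 active means viability at or below 27.92% in each of two runs, the all-compound median minus 4 SD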;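 further: 0% = 20 µM Hyamine control and 100% = vehicle cell control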); details: 60 h, at 10 µM, stronger effect = lower value
# [11] = inhibitors of the yeast RAM network, pilot screen, dse1pr::URA3 reporter, 5-FOA selection (AID 869;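 active means inhibition over a set limit, the all-compound mean plus 3 SD, in both replicate runs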;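 further: 0% = DMSO wells with no growth and 100% = 10 µM 1-NA-PP1 with full growth; RAM network block rescues cells from 5-FOA so hits raise OD615 growth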); details: S. cerevisiae dse1pr::URA3 5-FOA growth, OD615, 2 d; at 10 µM; stronger effect = higher value; strain carries analog-sensitive mutant Cbk1 kinase
# [12] = H69AR cells + 2 uM doxorubicin, measured here: viability with 2 uM doxorubicin, stronger effect = lower value
# [13] = H69AR cells, compound alone cytotoxicity
smiles,measurement,setting,value
COCCCNC(=O)c1c(N)n(-c2cccc(S(N)(=O)=O)c2)c2nc3ccccc3nc12,viability,[1],67.2% (inactive)
same,differential viability (reversal),[2]; H69AR cells + 2 uM doxorubicin,-8.22% (inactive)
same,viability,[2]; [12],75.4%
same,viability,[2]; [13],67.2%
same,inhibition,[3],-4.13% (inactive)
same,inhibition,[4],-0.79% (inactive)
COc1cccc2c1C(=O)c1c(O)c3c(c(O)c1C2=O)C[C@@](O)(C(C)=O)C[C@@H]3O[C@H]1C[C@H](N)[C@H](O)[C@H](C)O1,viability,[5],5.46% (active)
same,inhibition,[3],-2.73% (inactive)
same,inhibition,[4],-0.17% (inactive)
COc1cccc2c1C(=O)c1c(O)c3c(c(O)c1C2=O)C[C@@](O)(C(=O)CO)C[C@@H]3O[C@H]1C[C@H](N)[C@H](O)[C@H](C)O1,viability,[5],22.1% (active)
same,differential viability (reversal),[2]; H69AR cells + 2 uM doxorubicin,-7.64% (inactive)
same,viability,[2]; [12],25.6%
same,viability,[2]; [13],18%
same,inhibition,[3],0.26% (inactive)
same,inhibition,[4],3% (inactive)
Cc1cc2oc(=O)cc(CN3CCCCC3)c2cc1C(C)C,viability,[5],52.5% (inactive)
same,differential viability (reversal),[2]; H69AR cells + 2 uM doxorubicin,0.87% (inactive)
same,viability,[2]; [12],51.2%
same,viability,[2]; [13],52.1%
same,inhibition,[3],-1.82% (inactive)
same,inhibition,[4],-2.06% (inactive)
CCCn1c(N2CCN(CC(=O)NCc3cccs3)CC2)nc2ccccc21,viability,[5],97.6% (inactive)
same,differential viability (reversal),[2]; H69AR cells + 2 uM doxorubicin,-0.505% (inactive)
same,viability,[2]; [12],60.4%
same,viability,[2]; [13],59.9%
same,inhibition,[3],-4.47% (inactive)
same,inhibition,[4],6.03% (inactive)
CCOC(=O)c1cc2sccc2n1CC(=O)Nc1ccc2c(c1)OCCO2,viability,[5],87.4% (inactive)
same,differential viability (reversal),[2]; H69AR cells + 2 uM doxorubicin,7.47% (inactive)
same,viability,[2]; [12],65.2%
same,viability,[2]; [13],72.6%
same,inhibition,[3],-6.1% (inactive)
same,inhibition,[4],0.95% (inactive)
COc1ccc(CCN2CCC(Nc3nc4ccccc4n3Cc3ccc(F)cc3)CC2)cc1,viability,[5],1.47% (active)
same,differential viability (reversal),[2]; H69AR cells + 2 uM doxorubicin,0.16% (inactive)
same,viability,[2]; [12],0.36%
same,viability,[2]; [13],0.52%
CN(C)c1ccc(/C=C/C(O)=C2/C(=O)N(C)C3(C)CC2c2ccccc2O3)cc1 (stereo not given),viability,[5],55.4% (inactive)
same,differential viability (reversal),[2]; H69AR cells + 2 uM doxorubicin,-7.07% (inactive)
same,viability,[2]; [12],44.6%
same,viability,[2]; [13],37.5%
same,inhibition,[3],-2.47% (inactive)
same,inhibition,[4],-12.7% (inactive)
O=c1[nH]c2ccccc2n1CCCN1CCN(C(c2ccccc2)c2ccccc2)CC1,viability,[5],75.3% (inactive)
same,differential viability (reversal),[2]; H69AR cells + 2 uM doxorubicin,-29.9% (inactive)
same,viability,[2]; [12],41.1%
same,viability,[2]; [13],11.2%
Oc1ccc(Nc2nc(-c3ccc(O)cc3)cs2)cc1,viability,[1],58.4% (inactive)
same,differential viability (reversal),[2]; H69AR cells + 2 uM doxorubicin,-29.7% (inactive)
same,viability,[2]; [12],88.1%
same,viability,[2]; [13],58.4%
same,inhibition,[3],-8.13% (inactive)
same,inhibition,[4],-4.13% (inactive)
COc1cc2c(cc1OC)C(c1ccccc1)N(C(=O)c1ccco1)CC2 (stereo not given),growth inhibition,[6],-21.2% (inactive)
same,growth inhibition,[7],-17.6% (inactive)
same,viability increase,[8],-3.16% (inactive)
same,viability,[9],68.4% (inactive)
same,viability,[10],63.5% (inactive)
same,inhibition,[11],2.55% (inactive)
COc1cccc(NC(=O)c2ccc(S(=O)(=O)N3CCCCC3)cc2)c1,growth inhibition,[6],4.79% (inactive)
same,growth inhibition,[7],5.21% (inactive)
same,viability increase,[8],-1.52% (inactive)
same,viability,[9],95.6% (inactive)
same,viability,[10],85.7% (inactive)
same,inhibition,[11],1.28% (inactive)
